p53 reactivator: qHTS assay for re-activators of p53 using a Luc reporter | H1299 p53-A138V BP100-luciferase reporter, luminescence, 24 h | Potency, µM (highest dose often 92.2 µM), without a hit: at the highest dose activity change, positive = activation, usual class: activators | actives 0.063% (n = 320,000); further: potency means the concentration at half of the fitted maximal effect; % of control where 0% means no effect; nearly all actives have a fitted effect of over 45% in size
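p53-null H1299 cells stably carrying temperature-sensitive p53-A138V and a BP100-luciferase reporter were pinned with compounds (4-point, 1:5 series) and held 24 hrs at 37 deg C. Luminescence was read 10 min after detection reagent.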
RXFP1 antag: qHTS Assay for Antagonists of the Relaxin Receptor RXFP1; Relaxin receptor 1 (Homo sapiens), Q9HBX9; HEK293-RXFP1, relaxin-stimulated cAMP HTRF, 30 min; hits give low values; activity change, negative = inhibition, % at 57.5 µM; actives 0.59% (n = 350,000); AID 1259400, 2018;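 active means activity change of -60% or lower, but not beyond a set lower limit; inconclusive means change between -60% and -40%, or beyond the set limit; inactive means change above -40%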; further: on the % scale 0 is the no-effect control and ±100 the full control effect
Tb PFK block: qHTS Assay to Find Inhibitors of T. brucei phosphofructokinase; ATP-dependent 6-phosphofructokinase (Trypanosoma brucei brucei), O15648; T. brucei PFK, ADP-Glo luminescence; Potency, µM (titrated, usually from 57.5 µM), without a hit: at the top dose activity, negative = inhibition, actives largely listed as inhibitors; actives 0.17% (n = 330,000);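 further: potency means the concentration at half of the fitted maximal effect; 0% = uninhibited 1x PFK enzyme wells and -100% = no-enzyme wells; nearly all actives have a fitted effect of over 60% in size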
Target sequence (O15648 whole entry, looked up): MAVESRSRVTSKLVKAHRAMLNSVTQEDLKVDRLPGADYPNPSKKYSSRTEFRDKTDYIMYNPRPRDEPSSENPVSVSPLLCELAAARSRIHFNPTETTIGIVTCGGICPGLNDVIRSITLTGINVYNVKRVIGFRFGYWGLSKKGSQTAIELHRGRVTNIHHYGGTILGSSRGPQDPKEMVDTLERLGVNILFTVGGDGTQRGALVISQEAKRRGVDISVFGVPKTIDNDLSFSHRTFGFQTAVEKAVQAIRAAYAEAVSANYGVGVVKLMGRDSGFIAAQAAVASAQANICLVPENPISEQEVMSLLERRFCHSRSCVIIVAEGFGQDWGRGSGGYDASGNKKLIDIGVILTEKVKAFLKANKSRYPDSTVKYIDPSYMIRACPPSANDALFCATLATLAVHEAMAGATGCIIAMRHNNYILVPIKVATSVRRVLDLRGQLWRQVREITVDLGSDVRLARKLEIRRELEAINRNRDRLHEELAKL
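1.25 nM PFK with 0.5 mM F6P and 0.1 mM ATP in 0.1 M TEA pH 8.0, 5 mM MgCl2, incubated 45 min at room temperature; ADP measured by ADP-Glo luminescence; compounds titrated up to 57 uM.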
RXFP1 ag: qHTS Assay for Agonists of the Relaxin Receptor RXFP1; Relaxin receptor 1 (Homo sapiens), Q9HBX9; HEK293T-RXFP1 cAMP TR-FRET, 30 min; response scale: percent of porcine relaxin response, buffer zero; Potency, µM (top dose mostly 57.5 µM), without a hit: at the top dose activation, most hits filed as activators; actives 0.3% (n = 370,000); AID 2676, 2010; further: potency means the concentration at half of the fitted maximal effect; on the % scale 0 is the no-effect control and ±100 the full control effect; nearly all actives have a fitted effect of over 60% in size
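cAMP rise read by TR-FRET after 30 min, 37C compound exposure (up to 58 uM) in RXFP1-transfected HEK293 cells with Ro 20174 present. EC50 from Hill-equation fits, with 29 nM porcine relaxin as 100% and buffer as basal.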
gsp antagonist: qHTS for Antagonists of gsp, the Etiologic Mutation Responsible for Fibrous Dysplasia/McCune-Albright Syndrome: qHTS | gsp-mutant cells, cAMP HTRF, 30 min | Potency, µM (top dose mostly 76.9 µM), for the others: top-dose activity change, negative = inhibition, most hits filed as inhibitors | actives 0.4% (n = 340,000) | AID 624288, 2012; calls by dose curve; cell line not stated here;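 further: intracellular cAMP measured with PDE inhibitor Ro 20-1724 present during compound exposure; potency means the concentration at half of the fitted maximal effect; on the % scale 0 is the no-effect control and ±100 the full control effect; nearly all actives have a fitted effect of over 65% in size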
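Cells in G418 medium, seeded 16-24 h, 37C; buffer exchange to DPBS + 1 mM CaCl2, 0.5 mM MgCl2, 0.05% BSA; cpds in DMSO + […] (300 uM stock), 30 min 37C; HTRF cAMP detection.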
gsp agonist: qHTS for Agonist of gsp, the Etiologic Mutation Responsible for Fibrous Dysplasia/McCune-Albright Syndrome: qHTS | Potency, µM (series often up to 76.9 µM), without a hit: at the top dose activation (cAMP increase), usual class: activators | gsp mutant cells, cAMP HTRF, 30 min | actives 0.13% (n = 340,000) | AID 624287, 2012; active means well fitted activation curve with a large enough effect; inconclusive means small, poorly fitted or top-dose-only effect, or another doubt; inactive means no such curve, though single readings can be large or run the other way; cell line not stated here;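 further: phosphodiesterase inhibitor Ro 20-1724 added with compounds to block cAMP breakdown; potency means the concentration at half of the fitted maximal effect; nearly all actives have a fitted effect of over 60% in size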
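Cells stably selected in G418 were plated at 2000/well, grown 16-24 hr, then given compounds in DMSO with the PDE inhibitor […] (300 uM solution added) for 30 min at 37C; cAMP was read by HTRF.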
Active calls of the source: *; ? = inconclusive; nt = no result given; [ ] = dose if it differs, or a comment. In the library only some 1.1% were active in any assay of this set; here they are far more common. Unless noted, the call rests on the fitted dose curve; in most records, active means well fitted curve in the direction sought with a large enough effect; inconclusive means small, poorly fitted or top-dose-only effect, or another doubt; inactive means no such curve, though single readings can be large; an effect the other way counts as inactive or inconclusive.

SMILES | p53 reactivator | RXFP1 antag | Tb PFK block | RXFP1 ag | gsp antagonist | gsp agonist
O=C(O)C1C2CCC(O2)C1C(=O)Nc1ccc(F)c(F)c1 (stereo not given) | ? | 2 | -1% | 1% | 15% | 0%
Cc1cccc(C2=NCC(=O)N(CC(=O)NCc3ccco3)c3sc4c(c32)CCCC4)c1 | -21% | -69* | -15% | -1% | ? | -46%
Cn1cc(C(=O)c2ccccc2)c2ccccc21 | 0% | 1 | -7% | -1% | -26% | 25%
COc1ccc(C(=O)C2CCCN(Cc3ccon3)C2)c(OC)c1 (stereo not given) | 0% | 1 | 0% | 4% | 50µM* | 4%
CC(C)[C@@H]1NC(=O)c2cc([N+](=O)[O-])cc(I)c2NCCCC[C@@H](C(=O)NC(CC(=O)O)C(N)=O)NC(=O)[C@H](CO)NC1=O (stereo not given in full) | -1% | nt | ? | -1% | nt | nt
O=C(CN1CCCCC1)c1ccc2c(c1)OCO2 | 4% | -4 | 1% | 1% | -9% | 5%
O=C(O)c1ccc(/C=C/c2nc3ccccc3c(=O)n2-c2ccc(Br)cc2)cc1 | 9% | -4 | 5% | 0% | 14µM* | -31%
CCOc1ccc(-n2nc3c(=S)[nH]nc(C)c3c2C)cc1 | -16% | -4 | 0% | 5.6µM* | 11% | ?
NCCc1nc2ccccc2s1 | 1% | 0 | 0% | -1% | 8% | -22%
CNC(=O)Oc1cc2c(cc1C(C)(C)C)CCC2 | nt | -86* | nt | nt | -2% | ?
O=C(COc1ccc(S(=O)(=O)N2CCOCC2)cc1)N1CCN(Cc2ccc3c(c2)OCO3)CC1 | 18% | -3 | 0% | 0% | -18% | -40%
CC(C)c1onc(C(=O)N2CCC3(CC2)OCCO3)c1[N+](=O)[O-] | 13% | 4 | 1% | 2% | 13% | ?
Cc1ccccc1C1=NCC(=O)N(CC(=O)N2CCCCC2)c2sc(C)c(C)c21 | -14% | -6 | -6% | 1% | 7.1µM* | -29%
C/C(=N\NC(N)=S)C12CC3CC(CC(C3)C1)C2 | 7% | -6 | -5% | 2% | -1% | -5%
O=C(N/N=C1/CN2CCC1CC2)c1cc2ccccc2cc1O | -3% | -12 | 1% | 1% | -20% | -74%
COc1ccc(CCn2c(O)c(C=Nc3ccc(NC(C)=O)cc3)c(=O)[nH]c2=O)cc1OC | -1% | -24 | 3% | 10% | -5% | ?
Clc1ccc2c(c1)C(c1ccccc1Cl)=NCc1nnc(N3CCN(CCOc4ccccc4)CC3)n1-2 | -14% | -12 | -12% | 2% | -17% | -3%
Fc1ccc(C(OCCN2CCN(CCCc3ccccc3)CC2)c2ccc(F)cc2)cc1 | nt | -73* | nt | nt | nt | nt
O=C(c1ccc2c3c(cccc13)CC2)C1CCCN(CC2CC2)C1 (stereo not given) | 0% | -63* | 1% | 4% | 14% | 5%[15.4 µM]
Cc1cc(SCC(=O)N/N=C/c2ccco2)nc2ccccc12 | -4% | -2 | 2% | -1% | 1% | ?
COc1ccc(C(c2ccc(OC)cc2)C(Cl)(Cl)Cl)cc1 | 16% | -93* | 3% | 1% | -22% | nt

Bioassay records: PubChem BioAssay, National Center for Advancing Translational Sciences (NCATS)
